In PubChem BioAssay AID686940 (The Scripps Research Institute Molecular Screening Center, 2013):
About 2,600 (0.7%) of roughly 370,000 compounds were called active. This is one part of a sample in which actives are shown more often than they occur. Values without a mark were called inactive.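 The calls were made as follows: active = inhibition above a per-plate cutoff, mean inhibition of test wells between control levels plus 3 SD (cut at about 38% in these data); inactive = the rest.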

Each molecule was assayed against COUP transcription factor 2 (Homo sapiens) (UniProt P24468) (assay: COUP-TFII reporter suppression in human cells – cell-based, luciferase reporter, HEK293T, luminescence, primary screen (AID 686940;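 also: cells cotransfected with COUP-TFII expression vector driving the NGFI-A reporter; 0% = median of COUP-TF2 test wells and 100% = reporter-only cells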)). Conditions: HEK293T NGFI-A luciferase reporter, at 8.6 µM, active compounds read high.
COUP transcription factor 2 (Homo sapiens), sequence (P24468 whole entry, looked up): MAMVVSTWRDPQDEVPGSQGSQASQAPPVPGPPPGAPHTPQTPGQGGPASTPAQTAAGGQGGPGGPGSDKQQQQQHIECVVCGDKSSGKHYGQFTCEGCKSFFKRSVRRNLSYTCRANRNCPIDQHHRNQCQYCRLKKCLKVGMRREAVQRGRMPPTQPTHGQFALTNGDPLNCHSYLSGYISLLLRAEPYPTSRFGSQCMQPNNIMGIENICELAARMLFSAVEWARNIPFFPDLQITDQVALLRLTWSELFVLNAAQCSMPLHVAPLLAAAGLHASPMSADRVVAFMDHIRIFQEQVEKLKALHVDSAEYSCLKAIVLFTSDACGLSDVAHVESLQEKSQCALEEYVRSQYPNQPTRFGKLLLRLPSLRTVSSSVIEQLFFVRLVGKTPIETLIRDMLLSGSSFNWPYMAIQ
`COc1ccc(-n2c(SCC(=O)NC3CCCC3)nnc2-c2ccncc2)cc1` gave an inhibition of 4.6%. In the case of `COC(=O)[C@]12C[C@H](CC(=O)NCc3cccc4ccccc34)C(=O)N(CCc3ccc(OC)c(OC)c3)C1=C[C@H](C1CCCC1)O[C@@H]2C`, the inhibition is reported as 13.6%. With `Cc1ccc(NC(=O)c2ccc(S(=O)(=O)NCC3CCCO3)cc2)cc1C` (stereo not given) the inhibition was -13.5%. Molecule `CCOc1ccc(-n2c(SCC(=O)Nc3cc(C)c(NC(=O)c4ccccc4)cc3OC)nnc2-c2cccs2)cc1` has an inhibition of 27.9%. For `CCCCCN1CCCCC(NC(=O)C(C)CCC)C1=O` (stereo not given), the inhibition was 4.97%. With `CC(CCN1CCC(C(O)(c2ccccc2)c2ccccc2)CC1)Oc1ccc(Cl)cc1` (stereo not given) the inhibition was 3.23%. `COc1ccc(-c2nn(C)c(=O)c3ccccc23)cc1NC(=O)COc1ccccc1` gave an inhibition of -20.3%. `COc1ccc(CCNC(=O)CSc2nc3c([nH]2)c(=O)n(C)c(=O)n3C)cc1` gave an inhibition of -4.66%. For `COc1ccc(C(=O)NC2CC(C)(C)Cc3c2cnn3-c2ccccc2)c(OC)c1` (stereo not given), the inhibition was -0.91%. `C#CCN([C@H](C(=O)OC)C(C)CC)S(=O)(=O)c1ccccc1Br` (stereo not given in full) showed an inhibition of -21.6%. For `CCc1ccc(N(CC)c2ncnc3nc[nH]c23)cc1`, the inhibition was 39.6% (active). With `CC(=O)c1c(C)oc2ccc(NS(=O)(=O)c3ccccc3)cc12` the inhibition was 21.9%. In the case of `CN(C(=O)CN1CCN(c2cc(-c3ccc(OCc4ccccc4)cc3)ncn2)CC1)c1ccccc1`, the inhibition is reported as 60.6% (active). `O=C(Nc1ccccc1C(=O)N1CCOCC1)c1ccc(CSc2ccccc2)cc1` gave an inhibition of 6.62%. Work on `COc1ccc(N2CCN(CCNS(=O)(=O)c3ccc(C(C)(C)C)cc3)CC2)cc1` yielded an inhibition of 2.21%. In the case of `C=C(C)C#CC(Cc1ccccc1)N(CC1CC1)/C(N)=N/C(=O)OCc1ccccc1` (stereo not given), the inhibition is reported as 5.09%. Work on `CN(c1ccc(C(=O)N2CCc3ccccc3C2)cc1)S(C)(=O)=O` yielded an inhibition of -7.57%. Work on `Cc1ccc(F)cc1NC(=O)CSCc1c(C)noc1C` yielded an inhibition of 2.99%. In the case of `COC1=C[C@H](C(=O)NCCNC(C)=O)[C@H](C)[C@@H](c2ccccc2)CC1=O`, the inhibition is reported as 12%. In the case of `CC(=O)OCCN1CCCC12CCC(c1ccccc1)CC2` (stereo not given), the inhibition is reported as -6.1%. `CN(O)C(=S)c1ccccc1` was tested, and the inhibition was 43.2% (active). `CC(C)CSc1nnc(-c2cccnc2)n1Cc1ccccc1` was tested, and the inhibition was 9.79%. For `O=C1C=C(c2ccnc3cc(Cl)ccc23)C[C@@H](c2ccc3c(c2)OCO3)C1`, the inhibition was 56% (active). With `CCCCN1CCN(C(=O)c2ccc3c(c2)NC(=O)C(C)(C)O3)CC1` the inhibition was -23.3%. `Cc1c(CCC(=O)N[C@@H](CC(C)C)C(=O)O)c(=O)oc2c(C)c3oc4c(c3cc12)CCCC4` showed an inhibition of 6.96%. `Cc1ccc(-n2c(SCC(=O)N3c4ccccc4Sc4ccccc43)nnc2-c2ccncc2)cc1` gave an inhibition of 6.33%. `Cc1ccc(-n2c(SCC(=O)Nc3cccc4ccccc34)nnc2-c2ccccn2)cc1` was tested, and the inhibition was 14.2%. For `O=C(c1c(F)cccc1Cl)N1CCN(S(=O)(=O)c2ccc3c(c2)OCCCO3)CC1`, the inhibition was 18%. For `CC(c1ccc(N)cc1)c1cn(C)c2ccccc12` (stereo not given), the inhibition was -16.2%. For `COC(=O)c1cccc(Cn2ccc3ccc(-c4ccc5ccn(C(=O)c6ccccc6C)c5c4)cc32)c1`, the inhibition was -1.59%. `O=C(CN1C(=O)c2ccccc2S1(=O)=O)N1CCc2ccccc21` was tested, and the inhibition was 57.8% (active). `OCCN1CCN(c2ncnc3c2ncn3[C@H]2CN(Cc3ccco3)C[C@@H](CO)O2)CC1` gave an inhibition of -8.87%. `COC(=O)C1CN(Cc2ccc(F)cc2)CCS(=O)(=O)N1Cc1ccc(Cl)cc1` (stereo not given) gave an inhibition of 7.77%. With `CN[C@H]1C[C@H]2c3cc(N4CCOCC4)ccc3CCN2C[C@H]1[C@H](C)O` the inhibition was -0.62%. `O=C(C1CCCN1S(=O)(=O)c1ccccc1)N1CCc2ccccc2C1` (stereo not given) showed an inhibition of 7.01%. For `Cn1nccc1C(=O)NC1CCCc2c1cnn2-c1ccc(F)cc1F` (stereo not given), the inhibition was 60.9% (active). With `CCCCNC(=O)C[C@@H]1C(=O)N(CCc2ccc(Cl)cc2)C2=CCCC[C@]21C(=O)OCC` the inhibition was 15.3%. With `COc1ccc(Nc2ncnc3ccc(Br)cc23)c(OC)c1` the inhibition was 39.9% (active). `CN1[C@H](Cc2ccccc2)COc2cccc(N3CCSCC3)c2S1(=O)=O` was tested, and the inhibition was 5.38%. In the case of `O=C(COc1ccccc1)Nc1ccc(N2CCN(C(=O)c3cccs3)CC2)cc1`, the inhibition is reported as -0.29%. `Cc1ccc(C)c(S(=O)(=O)N2CCN(c3ncnc4sccc34)CC2)c1` was tested, and the inhibition was 61.2% (active). `CCN(CC)P(=O)(C(NC(=O)OC)C(F)(F)C(F)(F)C(F)(F)C(F)F)N(CC)CC` (stereo not given) was tested, and the inhibition was 98.4% (active). With `CCCCNc1nc2c(c(=O)n(C)c(=O)n2C)n1Cc1cccc(OC)c1` the inhibition was 53.5% (active). Molecule `O=C(OC12CCCN(C1)/C(=C/c1ccccc1)C2)c1ccco1` (stereo not given) has an inhibition of -14.4%. For `O=C(Nc1ccc(S(=O)(=O)NCC2CCCO2)cc1)c1ccc(F)cc1` (stereo not given), the inhibition was 45.5% (active). `COc1ccccc1CNC(=O)c1ccc(Cl)c(S(=O)(=O)N2CCCC2)c1` was tested, and the inhibition was 0.19%. In the case of `O=C(NCCc1c[nH]c2ccccc12)OCc1cn(-c2c(F)cccc2F)nn1`, the inhibition is reported as -1.45%. `O=C(c1c[nH]c2ccccc12)N1CCC(Oc2cccnc2)CC1` was tested, and the inhibition was -3.41%. In the case of `Cc1c(C(C)c2ccccc2O)[nH]c2ccccc12` (stereo not given), the inhibition is reported as 13.6%. In the case of `CCCCNC(=O)C[C@H]1C(=O)N(Cc2ccc(OC)cc2)C2=CCCC[C@@]21C(=O)OCC`, the inhibition is reported as 7.45%. For `O=C1C=C(c2cccc(Cl)c2O)C[C@@H](c2ccc(F)cc2)C1`, the inhibition was 4.63%. With `CC[C@@H](CCC(=O)N(c1ccccc1)c1ccccc1)C1CC1` the inhibition was 15.5%. Molecule `Cc1ccc(NC(=O)Nc2cc(C)nn2-c2ccccc2)cc1` has an inhibition of -17.6%. `O=C(NC1CCCC1)C1CSCCS(=O)(=O)N1Cc1ccccc1` (stereo not given) gave an inhibition of 0.16%. In the case of `CCOC(=O)c1csc(NC(=O)Nc2cccc(OC)c2)n1`, the inhibition is reported as -7.28%. `O=C1CCC2(CCC(c3ccc(Cl)cc3)CC2)N1CCO` (stereo not given) showed an inhibition of 20.9%. `CC(C)N1CCCCC(NC(=O)c2ccc3ccccc3c2)C1=O` (stereo not given) gave an inhibition of -8.52%. With `COc1ccc(S(=O)(=O)Nc2ccc3oc(C)c(C(C)=O)c3c2)cc1` the inhibition was 42.4% (active). With `O=S1(=O)c2ccc(N3CCN(Cc4ccccc4F)CC3)cc2Oc2ccccc2CN1Cc1cn(Cc2ccc(Cl)cc2)nn1` the inhibition was -6.71%. `COc1ccc(/C=C2\CC3(OC(C)=O)CCCN2C3)cc1` (stereo not given) was tested, and the inhibition was -13.1%. For `O=C(CCNC(=O)c1ccc(Cl)cc1)NC1CCCc2ccccc21` (stereo not given), the inhibition was -32.6%. With `O=C(NC1CCC1)c1ccc(C#Cc2cccc(F)c2)c[n+]1[O-]` the inhibition was 0.7%. In the case of `CC[n+]1cc(C)ccc1/C=C/c1ccc(N(C)C)cc1`, the inhibition is reported as 74.1% (active). Work on `COc1ccc(Cn2cc(CN3[C@@H](CC(C)C)COc4cc(Br)ccc4S3(=O)=O)nn2)cc1` yielded an inhibition of 0.76%. Work on `O=C(CN1CCC(NC(=O)NCc2ccccc2)CC1)Nc1ccc2c(c1)OCCO2` yielded an inhibition of -8.81%. `FC(F)(F)c1cccc(NC(=S)OC2CCC23CCC(c2ccccc2)CC3)c1` (stereo not given) gave an inhibition of -0.26%. Molecule `O=C(Nc1ccc(N2CCOCC2)c(Cl)c1)c1ccc(S(=O)(=O)N2CCOCC2)cc1` has an inhibition of 6.88%. For `COc1cccc(CNc2nc(NCc3cccs3)nc3ccsc23)c1`, the inhibition was 45.6% (active). Work on `COCC(=O)N[C@@H]1C[C@@H]2O[C@@H](CO)CC[C@@H]2O[C@@H]1CCc1ccc(-c2ccccc2)cc1` yielded an inhibition of 1.52%. In the case of `Cc1ccc(S(=O)(=O)N(C)CC(=O)N2CCc3ccccc32)cc1`, the inhibition is reported as -12.3%. Molecule `O=C1CC(c2ccc3c(c2)OCO3)N=C2N(CC3CC3)C/C(=C/c3ccccc3)N12` (stereo not given) has an inhibition of 20.7%. With `O=C(Nc1ccccc1Cl)/C(Cl)=C(\Cl)S(=O)c1ccccc1` (stereo not given) the inhibition was 99% (active). `Cc1ccc(-n2c(SCC(=O)Nc3ccc(S(=O)(=O)Nc4nccs4)cc3)nnc2-c2cccnc2)cc1` showed an inhibition of 8.88%. With `O=C(NCCC1=CCCCC1)C1CCN(S(=O)(=O)c2ccc(Cl)s2)CC1` the inhibition was 8.27%. `Cc1ccc(C(=O)C2CCN(CC(=O)NCCC(C)C)CC2)cc1` was tested, and the inhibition was 6.65%. `Cc1ccc(S(=O)(=O)NCc2nc3ccccc3c(=O)n2N)cc1` gave an inhibition of 0.39%. Molecule `CSc1ccc(C=Nn2c(-c3ccc(F)cc3)n[nH]c2=S)cc1` has an inhibition of -7.74%. `N#Cc1ccc(C2=CC(=O)C[C@H](c3ccc(Cl)cc3)C2)cc1` gave an inhibition of 17.5%. For `O=c1oc2ccccc2cc1-c1cn(-c2ccccc2)c(=S)[nH]1`, the inhibition was 81.6% (active). `CN(CCc1ccccc1)C(=O)c1cccc(NC(=O)Cc2cccc(NC(=O)C3CCCN(C(=O)CCc4ccccc4)C3)c2)c1` (stereo not given) was tested, and the inhibition was 44.5% (active). `COc1cccc(-c2cc3nc(NCc4ccccc4OC)n(C)c(=O)c3s2)c1` gave an inhibition of -9.04%. For `COC(=O)[C@]12C[C@H](CC(=O)NCc3ccccc3)C(=O)N(Cc3ccccc3)C1=C[C@H](COCc1ccccc1)O[C@@H]2C`, the inhibition was 7.28%. `O=C(Nc1ccccc1)N1CCN(Cc2nc3ccccc3c(=O)[nH]2)CC1` showed an inhibition of 13.6%. Molecule `CCCNC(=O)C1(C)CCN1C(=O)Cc1ccc(-c2ccccc2)cc1` (stereo not given) has an inhibition of 27.8%. With `Cc1cc(C(=O)CSc2nc(N)cc(=O)[nH]2)c(C)n1-c1cccc(F)c1` the inhibition was 27.2%.
